# From PMC11006913
# Where a chain is given by its changes, count along the chain named.
# Key:
# Assay in all cases: PBM; 200 nM protein, PBS
# Settings in all cases: dsDNA, one strand shown
# [1] = biological target: HOXB9 (Homo sapiens, UniProt P17482 171-250, T197M)
# [2] = biological target: HOXA7 (Homo sapiens, UniProt P31268 116-202)
# [3] = biological target: PRRX1 (Homo sapiens, UniProt P54821 80-166, F113S)
# [4] = biological target: HOXB6 (Homo sapiens, UniProt P17509 132-218, K202E)
# [5] = biological target: HOXA4 (Homo sapiens, UniProt Q00056 201-287, R217L)
# Chain of HOXA4 (Homo sapiens, UniProt Q00056 201-287, R217L) (Q00056 201-287 R217L): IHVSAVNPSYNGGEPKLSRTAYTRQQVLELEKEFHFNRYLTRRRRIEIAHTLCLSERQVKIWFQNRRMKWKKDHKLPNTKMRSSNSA
# [6] = biological target: MSX2 (Homo sapiens, UniProt P35548 130-214, R199I)
# Chain of MSX2 (Homo sapiens, UniProt P35548 130-214, R199I) (P35548 130-214 R199I): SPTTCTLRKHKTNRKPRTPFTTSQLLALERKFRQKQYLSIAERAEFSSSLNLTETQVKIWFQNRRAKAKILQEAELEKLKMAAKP
# [7] = biological target: HOXA7 (Homo sapiens, UniProt P31268 116-202, W177C)
# Chain of HOXA7 (Homo sapiens, UniProt P31268 116-202, W177C) (P31268 116-202 W177C): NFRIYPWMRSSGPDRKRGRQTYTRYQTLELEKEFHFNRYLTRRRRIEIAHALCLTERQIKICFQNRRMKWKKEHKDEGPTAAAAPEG
# [8] = biological target: HOXA4 (Homo sapiens, UniProt Q00056 201-287, W262F)
# Chain of HOXA4 (Homo sapiens, UniProt Q00056 201-287, W262F) (Q00056 201-287 W262F): as the sequence (Q00056 201-287 R217L) above, with L17R, W62F counted along it
# [9] = biological target: HOXB6 (Homo sapiens, UniProt P17509 132-218)
# Chain of HOXB6 (Homo sapiens, UniProt P17509 132-218) (P17509 132-218): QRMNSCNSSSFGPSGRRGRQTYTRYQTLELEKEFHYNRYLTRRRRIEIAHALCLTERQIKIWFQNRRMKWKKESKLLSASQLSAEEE
# [10] = biological target: HOXB9 (Homo sapiens, UniProt P17482 171-250)
# Chain of HOXB9 (Homo sapiens, UniProt P17482 171-250) (P17482 171-250): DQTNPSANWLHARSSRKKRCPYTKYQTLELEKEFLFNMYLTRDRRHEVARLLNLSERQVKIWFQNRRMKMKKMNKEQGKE
# [11] = biological target: PROP1 (Homo sapiens, UniProt O75360 56-141)
# Chain of PROP1 (Homo sapiens, UniProt O75360 56-141) (O75360 56-141): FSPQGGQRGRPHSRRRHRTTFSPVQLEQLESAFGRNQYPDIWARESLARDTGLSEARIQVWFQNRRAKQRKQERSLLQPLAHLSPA
# [12] = biological target: PROP1 (Homo sapiens, UniProt O75360 56-141, R99H)
# Chain of PROP1 (Homo sapiens, UniProt O75360 56-141, R99H) (O75360 56-141 R99H): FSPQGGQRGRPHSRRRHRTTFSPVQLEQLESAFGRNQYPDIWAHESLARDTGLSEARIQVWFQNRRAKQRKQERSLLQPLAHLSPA
# [13] = biological target: HOXB9 (Homo sapiens, UniProt P17482 171-250, R186Q)
# Chain of HOXB9 (Homo sapiens, UniProt P17482 171-250, R186Q) (P17482 171-250 R186Q): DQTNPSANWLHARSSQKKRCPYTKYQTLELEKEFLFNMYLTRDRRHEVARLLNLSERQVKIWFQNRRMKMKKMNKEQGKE
# [14] = biological target: PROP1 (Homo sapiens, UniProt O75360 56-141, F88S)
# Chain of PROP1 (Homo sapiens, UniProt O75360 56-141, F88S) (O75360 56-141 F88S): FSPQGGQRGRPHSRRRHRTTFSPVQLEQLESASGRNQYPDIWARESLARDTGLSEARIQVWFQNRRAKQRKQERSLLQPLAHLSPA
# [15] = biological target: ALX3 (Homo sapiens, UniProt O95076 139-225, N203Q)
# Chain of ALX3 (O95076 139-225 N203Q): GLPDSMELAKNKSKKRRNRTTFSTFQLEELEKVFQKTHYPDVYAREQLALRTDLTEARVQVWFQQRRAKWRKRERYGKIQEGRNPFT
# [16] = biological target: HOXC9 (Homo sapiens, UniProt P31274 178-260, R222W)
# Chain of HOXC9 (Homo sapiens, UniProt P31274 178-260, R222W) (P31274 178-260 R222W): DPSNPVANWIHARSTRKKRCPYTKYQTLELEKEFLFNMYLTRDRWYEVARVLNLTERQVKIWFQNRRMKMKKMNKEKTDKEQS
# [17] = biological target: HOXC10 (Homo sapiens, UniProt Q9NYD6 254-340)
# Chain of HOXC10 (Homo sapiens, UniProt Q9NYD6 254-340) (Q9NYD6 254-340): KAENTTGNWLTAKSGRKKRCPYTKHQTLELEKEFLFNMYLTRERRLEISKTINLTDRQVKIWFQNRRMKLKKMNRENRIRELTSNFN
# [18] = biological target: ALX4 (Homo sapiens, UniProt Q9H161 200-286, Q225E)
# Chain of ALX4 (Homo sapiens, UniProt Q9H161 200-286, Q225E) (Q9H161 200-286 Q225E): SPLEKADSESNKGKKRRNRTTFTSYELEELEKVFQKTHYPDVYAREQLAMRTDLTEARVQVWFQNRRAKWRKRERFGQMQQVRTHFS
# [19] = biological target: HOXD13 (Homo sapiens, UniProt P35453 263-343, T313R)
# Chain of HOXD13 (Homo sapiens, UniProt P35453 263-343, T313R) (P35453 263-343 T313R): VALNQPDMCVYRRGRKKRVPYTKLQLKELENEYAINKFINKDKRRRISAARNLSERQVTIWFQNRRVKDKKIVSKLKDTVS
# [20] = biological target: HOXD13 (Homo sapiens, UniProt P35453 263-343)
# Chain of HOXD13 (Homo sapiens, UniProt P35453 263-343) (P35453 263-343): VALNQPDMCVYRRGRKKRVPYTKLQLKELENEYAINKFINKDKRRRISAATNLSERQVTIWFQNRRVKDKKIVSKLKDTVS
# [21] = biological target: HOXC10 (Homo sapiens, UniProt Q9NYD6 254-340, K271E)
# Chain of HOXC10 (Homo sapiens, UniProt Q9NYD6 254-340, K271E) (Q9NYD6 254-340 K271E): as the sequence (Q9NYD6 254-340) above, with K18E counted along it
# [22] = biological target: HOXD13 (Homo sapiens, UniProt P35453 263-343, T313A)
# Chain of HOXD13 (Homo sapiens, UniProt P35453 263-343, T313A) (P35453 263-343 T313A): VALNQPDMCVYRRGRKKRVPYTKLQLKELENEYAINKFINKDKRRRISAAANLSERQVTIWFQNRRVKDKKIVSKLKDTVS
# [23] = biological target: ALX4 (Homo sapiens, UniProt Q9H161 200-286)
# Chain of ALX4 (Homo sapiens, UniProt Q9H161 200-286) (Q9H161 200-286): as the sequence (Q9H161 200-286 Q225E) above, with E26Q counted along it
# [24] = biological target: HOXC9 (Homo sapiens, UniProt P31274 178-260, K195R)
# Chain of HOXC9 (Homo sapiens, UniProt P31274 178-260, K195R) (P31274 178-260 K195R): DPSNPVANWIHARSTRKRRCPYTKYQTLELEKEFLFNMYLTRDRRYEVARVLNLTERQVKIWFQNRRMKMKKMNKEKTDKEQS
# [25] = biological target: HOXC9 (Homo sapiens, UniProt P31274 178-260)
# Chain of HOXC9 (Homo sapiens, UniProt P31274 178-260) (P31274 178-260): as the sequence (P31274 178-260 R222W) above, with W45R counted along it
# [26] = biological target: HOXC9 (Homo sapiens, UniProt P31274 178-260, R193K)
# Chain of HOXC9 (Homo sapiens, UniProt P31274 178-260, R193K) (P31274 178-260 R193K): as the sequence (P31274 178-260 R222W) above, with R16K, W45R counted along it
# [27] = biological target: T1, PAX4 (Homo sapiens, UniProt O43316 9-242, R200K)
# T1 sequence: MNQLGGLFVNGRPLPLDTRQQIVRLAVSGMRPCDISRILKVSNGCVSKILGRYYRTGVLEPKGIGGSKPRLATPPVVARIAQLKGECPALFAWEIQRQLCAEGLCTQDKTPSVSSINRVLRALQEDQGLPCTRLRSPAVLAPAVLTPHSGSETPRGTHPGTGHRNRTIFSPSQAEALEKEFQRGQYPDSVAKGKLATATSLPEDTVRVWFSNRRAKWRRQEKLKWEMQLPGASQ
# [28] = biological target: T2, PAX4 (Homo sapiens, UniProt O43316 9-242)
# T2 sequence: T1 sequence with K192R
# [29] = biological target: T3, PAX4 (Homo sapiens, UniProt O43316 9-242, R200Q)
# T3 sequence: T1 sequence with K192Q
# [30] = biological target: T4, PAX4 (Homo sapiens, UniProt O43316 9-242, F177V)
# T4 sequence: T1 sequence with F169V, K192R
# [31] = biological target: MSX2 (Homo sapiens, UniProt P35548 130-214)
# Chain of MSX2 (Homo sapiens, UniProt P35548 130-214) (P35548 130-214): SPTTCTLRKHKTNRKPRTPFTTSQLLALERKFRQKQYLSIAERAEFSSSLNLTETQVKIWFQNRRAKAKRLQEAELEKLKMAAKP
# [32] = biological target: T5, PAX4 (Homo sapiens, UniProt O43316 9-242, F177Y)
# T5 sequence: T1 sequence with F169Y, K192R
# [33] = biological target: MSX2 (Homo sapiens, UniProt P35548 130-214, F161Y)
# Chain of MSX2 (Homo sapiens, UniProt P35548 130-214, F161Y) (P35548 130-214 F161Y): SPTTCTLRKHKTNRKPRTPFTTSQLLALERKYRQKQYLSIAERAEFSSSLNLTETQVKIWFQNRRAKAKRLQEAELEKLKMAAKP
# [34] = biological target: T6, PAX4 (Homo sapiens, UniProt O43316 9-242, R227W)
# T6 sequence: T1 sequence with K192R, R219W
# Chain of HOXB6 (Homo sapiens, UniProt P17509 132-218, K202E) (P17509 132-218 K202E): as the sequence (P17509 132-218) above, with K71E counted along it
# Chain of HOXB9 (Homo sapiens, UniProt P17482 171-250, T197M) (P17482 171-250 T197M): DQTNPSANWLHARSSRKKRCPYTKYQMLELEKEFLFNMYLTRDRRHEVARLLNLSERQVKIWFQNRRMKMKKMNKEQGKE
# Chain of HOXA7 (Homo sapiens, UniProt P31268 116-202) (P31268 116-202): as the sequence (P31268 116-202 W177C) above, with C62W counted along it
# Chain of PRRX1 (P54821 80-166 F113S): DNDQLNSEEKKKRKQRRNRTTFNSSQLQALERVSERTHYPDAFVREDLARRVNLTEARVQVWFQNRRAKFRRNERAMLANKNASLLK
sequence,measurement,setting,value
AATTACCA,binding signal,[1],"10.1 upbm affinity estimate (log intensity, higher = more binding, comparable within an allelic series)"
same,binding signal,[2],"11.2 upbm affinity estimate (log intensity, higher = more binding, comparable within an allelic series)"
same,binding signal,[3],"11.1 upbm affinity estimate (log intensity, higher = more binding, comparable within an allelic series)"
same,binding signal,[4],"9.98 upbm affinity estimate (log intensity, higher = more binding, comparable within an allelic series)"
same,binding signal,[5],"11.9 upbm affinity estimate (log intensity, higher = more binding, comparable within an allelic series)"
same,binding signal,[6],"12.2 upbm affinity estimate (log intensity, higher = more binding, comparable within an allelic series)"
same,binding signal,[7],"8.87 upbm affinity estimate (log intensity, higher = more binding, comparable within an allelic series)"
same,binding signal,[8],"11.4 upbm affinity estimate (log intensity, higher = more binding, comparable within an allelic series)"
same,binding signal,[9],"11.7 upbm affinity estimate (log intensity, higher = more binding, comparable within an allelic series)"
AATTATAT,binding signal,[1],"9.99 upbm affinity estimate (log intensity, higher = more binding, comparable within an allelic series)"
same,binding signal,[3],"11.1 upbm affinity estimate (log intensity, higher = more binding, comparable within an allelic series)"
same,binding signal,[4],"9.99 upbm affinity estimate (log intensity, higher = more binding, comparable within an allelic series)"
GGTGGAGA,binding signal,[1],"8.58 upbm affinity estimate (log intensity, higher = more binding, comparable within an allelic series)"
same,binding signal,[4],"9.03 upbm affinity estimate (log intensity, higher = more binding, comparable within an allelic series)"
same,binding signal,[10],"8.51 upbm affinity estimate (log intensity, higher = more binding, comparable within an allelic series)"
same,binding signal,[11],"6.89 upbm affinity estimate (log intensity, higher = more binding, comparable within an allelic series)"
same,binding signal,[12],"6.82 upbm affinity estimate (log intensity, higher = more binding, comparable within an allelic series)"
same,binding signal,[13],"8.56 upbm affinity estimate (log intensity, higher = more binding, comparable within an allelic series)"
same,binding signal,[14],"6.65 upbm affinity estimate (log intensity, higher = more binding, comparable within an allelic series)"
same,binding signal,[9],"9.09 upbm affinity estimate (log intensity, higher = more binding, comparable within an allelic series)"
AATAATAA,binding signal,[1],"9.97 upbm affinity estimate (log intensity, higher = more binding, comparable within an allelic series)"
same,binding signal,[2],"10.8 upbm affinity estimate (log intensity, higher = more binding, comparable within an allelic series)"
same,binding signal,[4],"10 upbm affinity estimate (log intensity, higher = more binding, comparable within an allelic series)"
same,binding signal,[15],"8.58 upbm affinity estimate (log intensity, higher = more binding, comparable within an allelic series)"
same,binding signal,[16],"11.1 upbm affinity estimate (log intensity, higher = more binding, comparable within an allelic series)"
same,binding signal,[7],"8.85 upbm affinity estimate (log intensity, higher = more binding, comparable within an allelic series)"
TCAATAAA,binding signal,[1],"9.75 upbm affinity estimate (log intensity, higher = more binding, comparable within an allelic series)"
same,binding signal,[17],"12.2 upbm affinity estimate (log intensity, higher = more binding, comparable within an allelic series)"
same,binding signal,[18],"11.2 upbm affinity estimate (log intensity, higher = more binding, comparable within an allelic series)"
same,binding signal,[10],"11.8 upbm affinity estimate (log intensity, higher = more binding, comparable within an allelic series)"
same,binding signal,[19],"11 upbm affinity estimate (log intensity, higher = more binding, comparable within an allelic series)"
same,binding signal,[20],"12 upbm affinity estimate (log intensity, higher = more binding, comparable within an allelic series)"
same,binding signal,[21],"11.6 upbm affinity estimate (log intensity, higher = more binding, comparable within an allelic series)"
same,binding signal,[22],"11.7 upbm affinity estimate (log intensity, higher = more binding, comparable within an allelic series)"
same,binding signal,[13],"11.5 upbm affinity estimate (log intensity, higher = more binding, comparable within an allelic series)"
same,binding signal,[16],"11.3 upbm affinity estimate (log intensity, higher = more binding, comparable within an allelic series)"
GGTCGTTA,binding signal,[1],"9.98 upbm affinity estimate (log intensity, higher = more binding, comparable within an allelic series)"
same,binding signal,[17],"12.2 upbm affinity estimate (log intensity, higher = more binding, comparable within an allelic series)"
same,binding signal,[21],"12.2 upbm affinity estimate (log intensity, higher = more binding, comparable within an allelic series)"
GGAGCCAC,binding signal,[1],"8.39 upbm affinity estimate (log intensity, higher = more binding, comparable within an allelic series)"
same,binding signal,[23],"8.24 upbm affinity estimate (log intensity, higher = more binding, comparable within an allelic series)"
same,binding signal,[18],"8.19 upbm affinity estimate (log intensity, higher = more binding, comparable within an allelic series)"
same,binding signal,[10],"8.65 upbm affinity estimate (log intensity, higher = more binding, comparable within an allelic series)"
same,binding signal,[13],"8.65 upbm affinity estimate (log intensity, higher = more binding, comparable within an allelic series)"
CCCGATGC,binding signal,[1],"8.47 upbm affinity estimate (log intensity, higher = more binding, comparable within an allelic series)"
same,binding signal,[24],"9.5 upbm affinity estimate (log intensity, higher = more binding, comparable within an allelic series)"
same,binding signal,[10],"8.13 upbm affinity estimate (log intensity, higher = more binding, comparable within an allelic series)"
same,binding signal,[25],"9.57 upbm affinity estimate (log intensity, higher = more binding, comparable within an allelic series)"
same,binding signal,[19],"9.52 upbm affinity estimate (log intensity, higher = more binding, comparable within an allelic series)"
same,binding signal,[26],"9.49 upbm affinity estimate (log intensity, higher = more binding, comparable within an allelic series)"
same,binding signal,[20],"9.47 upbm affinity estimate (log intensity, higher = more binding, comparable within an allelic series)"
same,binding signal,[22],"9.71 upbm affinity estimate (log intensity, higher = more binding, comparable within an allelic series)"
same,binding signal,[13],"8.19 upbm affinity estimate (log intensity, higher = more binding, comparable within an allelic series)"
same,binding signal,[16],"9.68 upbm affinity estimate (log intensity, higher = more binding, comparable within an allelic series)"
GCTCTCCC,binding signal,[1],"8.34 upbm affinity estimate (log intensity, higher = more binding, comparable within an allelic series)"
same,binding signal,[27],"9.21 upbm affinity estimate (log intensity, higher = more binding, comparable within an allelic series)"
same,binding signal,[28],"9.22 upbm affinity estimate (log intensity, higher = more binding, comparable within an allelic series)"
same,binding signal,[10],"8.35 upbm affinity estimate (log intensity, higher = more binding, comparable within an allelic series)"
same,binding signal,[6],"9.54 upbm affinity estimate (log intensity, higher = more binding, comparable within an allelic series)"
same,binding signal,[29],"9.3 upbm affinity estimate (log intensity, higher = more binding, comparable within an allelic series)"
same,binding signal,[30],"9.23 upbm affinity estimate (log intensity, higher = more binding, comparable within an allelic series)"
same,binding signal,[31],"9.45 upbm affinity estimate (log intensity, higher = more binding, comparable within an allelic series)"
same,binding signal,[32],"9.16 upbm affinity estimate (log intensity, higher = more binding, comparable within an allelic series)"
same,binding signal,[11],"6.88 upbm affinity estimate (log intensity, higher = more binding, comparable within an allelic series)"
same,binding signal,[12],"6.87 upbm affinity estimate (log intensity, higher = more binding, comparable within an allelic series)"
same,binding signal,[13],"8.35 upbm affinity estimate (log intensity, higher = more binding, comparable within an allelic series)"
same,binding signal,[14],"6.53 upbm affinity estimate (log intensity, higher = more binding, comparable within an allelic series)"
same,binding signal,[33],"9.57 upbm affinity estimate (log intensity, higher = more binding, comparable within an allelic series)"
same,binding signal,[34],"9.27 upbm affinity estimate (log intensity, higher = more binding, comparable within an allelic series)"
